Test results taken from PubChem BioAssay (NCATS).
Records with an inconclusive call do not appear. Active and inactive are the calls of the source. The call rests on the fitted dose curve; in most records, active means well fitted curve in the direction sought with a large enough effect; inconclusive means small, poorly fitted or top-dose-only effect, or another doubt; inactive means no such curve, though single readings can be large; an effect the other way counts as inactive or inconclusive.

Legend:
[1] = A2780 Cisplatin Sensitive Ovarian Cancer Cell Toxicity qHTS against the NCATS CANVASS Library (AID 1347353); further: nearly all actives have a fitted effect of over 60% in size; further: potency means the concentration at half of the fitted maximal effect
In short: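 Seventy-two-hour exposure of cisplatin-sensitive A2780 ovarian cells to an 11-concentration qHTS series; cytotoxicity is inferred from loss of ATPLite luminescence. Bortezomib titration served as positive control.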

[2] = HEK-293 Cancer Cell Toxicity qHTS against the NCATS CANVASS Library (AID 1347355); further: nearly all actives have a fitted effect of over 65% in size; further: potency means the concentration at half of the fitted maximal effect
In short: (§1)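 qHTS cytotoxicity: compounds tested in 11 concentrations on 1000 seeded cells per well over 72 h; bortezomib served as control; signal from CellTiter-Glo luminescence.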

[3] = HPAF-II 24hr Apoptosis Induction qHTS against the NCATS CANVASS Library (AID 1347356)
In short: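 Apoptosis induction in HPAF-II pancreatic cancer cells is measured as caspase-3/7 luminescence after a 24-hour exposure to compounds.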

[4] = KB-8-5-11 Cancer Cell Toxicity qHTS against the NCATS CANVASS Library (AID 1347364); further: nearly all actives have a fitted effect of over 75% in size; further: potency means the concentration at half of the fitted maximal effect
In short: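 Natural products were titrated in 11 points onto KB-8-5-11 cells, 500 per well, and cytotoxicity was scored from CellTiter-Glo luminescence after 72 hr culture.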

[5] = SDT Cancer Cell Toxicity qHTS against the NCATS CANVASS Library (AID 1347365); further: nearly all actives have a fitted effect of over 60% in size; further: potency means the concentration at half of the fitted maximal effect
In short: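 Dispense 500 SDT cells per well; pin-transfer compounds; incubate 72 hr at 37C, 5% CO2, 95% RH; add CellTiterGlo and read luminescence.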

[6] = qHTS for Hypoxia signaling pathway (HIF-1) antagonists against the NCATS CANVASS Library (AID 1347374); further: nearly all actives have a fitted effect of over 60% in size; further: potency means the concentration at half of the fitted maximal effect
In short: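 HRE-bla ME-180 cells (2,000/well, 0.5% dialyzed FBS) were pre-incubated 5 h, then given an 11-point compound series plus CoCl2 (60 uM solution as added) for 17 h at 37C. CCF4 β-lactamase read (ex 405, em 460/530 nm) after 2 h at RT.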

[7] = qHTS for Hypoxia signaling pathway (HIF-1) agonists against the NCATS CANVASS Library (AID 1347375)
In short: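 Inducers of HIF-1 signaling were detected in ME-180 cells bearing an HRE-driven beta-lactamase reporter after 17 h compound exposure. Activity came from CCF4-AM FRET emission ratio (460/530 nm) in qHTS format.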

[8] = Cytotoxicity qHTS for assessment of Hepg2 cells membrane integrity screened against the NCATS CANVASS Library (AID 1347387)
In short: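 Fluorescence proportional to lysed-cell number, from LDH leaking out of HepG2 cells exposed 5 hr at 37C to 0.59 nM - 46 uM compound (11-point qHTS), is measured after 10 min with CytoTox-ONE.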

[9] = qHTS for activators of dead-cell proteases activity screened against the NCATS CANVASS Library (AID 1347392);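 further: luminescence from protease leaking out of membrane-damaged cells cleaving impermeant substrate; rising signal means more cytotoxicity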; further: potency means the concentration at half of the fitted maximal effect
In short: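 Compounds are pin-transferred onto attached HepG2 cells, giving 11 final concentrations. After 5 h at 37C, AAF-aminoluciferin reagent is added and luminescence is recorded at room temperature.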

[10] = Redox Reaction Profiling qHTS: Assay Interference Panel against the NCATS CANVASS Library (AID 1347401)
In short: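 Cell-free redox surrogate: 5 uM resazurin + 200 uM DTT, 50 mM HEPES pH 7.3/50 mM NaCl; cpds pinned, 11-pt qHTS; Ex525/Em598 read t0 and t=15 min, dark.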

[11] = UWB1.289-WTBRCA1 Cancer Cell Toxicity qHTS against the NCATS CANVASS Library (AID 1347354)
In short: as §1

[12] = qHTS for ATAD5 Agonist screened against the NCATS CANVASS Library (AID 1347367)
In short: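 Luminescence read-out: ATAD5-driven luciferase in stably transfected HEK 293T cells, which rises post-transcriptionally with DNA damage. Cells were exposed 16hr at 37C to test compound; a CellTiter-Fluor fluorescence read (1hr) measured viability first.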

[13] = qHTS for activators of Nrf2/ARE signaling pathway screened against the NCATS CANVASS Library (AID 1347391); further: nearly all actives have a fitted effect of over 60% in size; further: potency means the concentration at half of the fitted maximal effect
In short: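 Cells carrying an ARE-driven beta-lactamase reporter (HepG2 background) are dosed for 16 h, then stained with CCF4. Cell viability in the same wells is measured by CellTiter-Glo luminescence.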

[14] = qHTS for inhibitors of ER calcium dysfunction: SERCaMP assay screened against the NCATS CANVASS Library (AID 1347393); further: nearly all actives have a fitted effect of over 40% in size; further: potency means the concentration at half of the fitted maximal effect
In short: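 Thapsigargin-induced ER calcium depletion drives GLuc-SERCaMP secretion from SH-SY5Y cells; compounds given 16 h beforehand were scored by lowered coelenterazine luminescence after 4 h challenge.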

[15] = Vero-766 cells viability qHTS against the NCATS CANVASS Library: Counterscreen for Zika virus inhibition assay (AID 1347394); further: nearly all actives have a fitted effect of over 60% in size; further: potency means the concentration at half of the fitted maximal effect
In short: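 CellTiter-Glo luminescence, lower signal indicating cytotoxicity. Vero 766 cells without Zika virus, 1000 cells/well, plated overnight, then treated 72 h at 37C across an 11-point series.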

[16] = Viability qHTS for inhibitors of the SERCaMP assay screened against the NCATS CANVASS Library (AID 1347400); further: nearly all actives have a fitted effect of over 70% in size; further: potency means the concentration at half of the fitted maximal effect
In short: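 Cytotoxicity counter-screen: ATP content (CellTiter-Glo luminescence) of SH-SY5Y-GLuc SERCaMP MJH297 cells after 48 h at 37C with compounds in an 11-point qHTS series.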

[17] = HPAF-II Cancer Cell Toxicity qHTS against the NCATS CANVASS Library (AID 1347346); further: nearly all actives have a fitted effect of over 55% in size; further: potency means the concentration at half of the fitted maximal effect
In short: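 Cytotoxicity in HPAF-II pancreatic cancer cells: 72 h treatment across 11 concentrations, ATP-based CellTiter-Glo luminescence endpoint.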

[18] = Panc-1005 Cancer Cell Toxicity qHTS against the NCATS CANVASS Library (AID 1347349); further: nearly all actives have a fitted effect of over 60% in size; further: potency means the concentration at half of the fitted maximal effect
In short: (§2)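 ATP content after 72 h treatment, detected by CellTiter-Glo luminescence (15min room-temperature development), reflects cell viability. Wells contained 1000 cells and received compounds at 11 concentrations.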

[19] = OV-SAHO Cancer Cell Toxicity qHTS against the NCATS CANVASS Library (AID 1347348); further: nearly all actives have a fitted effect of over 55% in size; further: potency means the concentration at half of the fitted maximal effect
In short: as §2

[20] = COV-362 Cancer Cell Toxicity qHTS against the NCATS CANVASS Library (AID 1347352); further: potency means the concentration at half of the fitted maximal effect
In short: as §1

Measured: Potency

Cc1cc(C)c(O)c(C(=O)CC2CC(=O)NC(=O)C2)c1
inactive: [3] | [7] | [8] | [9] | [10]
active: [1] 4.69 µM | [2] 3.72 µM | [4] 7.43 µM | [5] 1.32 µM | [6] 7.47 µM

CC(C)=CCC/C(C)=C/Cc1cc([C@@H]2CC(=O)c3c(cc(O)c(CC=C(C)C)c3O)O2)ccc1O
active: [13] 20.9 µM | [14] 38.4 µM
not listed: [2] | [3] | [6] | [17] | [18] | [19] | [20]
inactive: all other assays above

COC(=O)c1cc2cc3c(c(O)c2c(=O)o1)OC1(CC3)CC2=C(O1)C(=O)c1c(O)c(OC)cc(OC)c1C2=O (centres undefined)
active: [17] 18.8 µM | [18] 21.1 µM | [1] 20.9 µM | [6] 14.9 µM | [13] 10.5 µM | [15] 26.3 µM
inactive: [12] | [9] | [14]

CN1CC[C@]23c4ccccc4N[C@H]1[C@]21CCN(C)[C@H]3Nc2ccccc21
not listed: [6] | [7] | [9] | [10]
inactive: all other assays above

C/C(=C\[C@H](C)C(=O)C[C@H](O)CC1CC(=O)NC(=O)C1)[C@@H]1OC(=O)CCCC/C=C/C[C@@H](O)[C@@H]1C
inactive: [3] | [4] | [8] | [9] | [14] | [15] | [10]
active: [1] 2.35 µM | [2] 7.43 µM | [5] 1.66 µM | [6] 4.72 µM

CO/C=C/C(=O)c1cc2cnc3c(N)cc(=NC(=O)C(C)C)c([nH]1)c23
inactive: [12] | [13] | [14] | [10]
active: [19] 0.0375 µM | [20] 0.211 µM | [1] 0.0296 µM | [2] 0.166 µM | [4] 0.296 µM | [5] 0.372 µM | [6] 0.0334 µM | [9] 23.4 µM | [15] 0.524 µM | [16] 0.381 µM

C/C(=C\CC[C@@H](C)[C@H]1CC[C@]2(C)C3=CCC4C(C)(C)[C@@H](O)C[C@@H](O)[C@]4(C)C3[C@H](O)C[C@@]12C)CO (some centres undefined)
active: [6] 14.9 µM | [15] 33.1 µM
inactive: [11] | [5] | [12] | [8] | [16] | [10]

C=C1CCC2C(C)(C(=O)O)CCC(CC/C(C)=C/C(=O)NC(CCC(N)=O)C(=O)O)[C@@]2(C)C1 (some centres undefined)
not listed: [8]
inactive: all other assays above

CCC(=O)N[C@@H](C[C@H](C)C(Cl)(Cl)Cl)C(=O)N1C(=O)C=C(OC)[C@@H]1CC(C)C
active: [1] 26.4 µM
not listed: [2] | [3] | [4] | [5] | [8] | [10] | [13] | [17]
inactive: all other assays above

C/C1=C/[C@@H](C)[C@H](O)[C@@H](O)/C=C/CC/C=C/C(=O)O[C@@H]1[C@H](C)C(=O)/C=C/CC1CC(=O)NC(=O)C1
inactive: [17] | [11] | [3] | [4] | [12] | [7] | [8] | [14] | [15]
active: [1] 13.2 µM | [5] 18.7 µM | [6] 16.7 µM | [16] 3.03 µM

CC1=C2CC[C@]3(C)[C@H](CC=C4[C@@H]5CC(C)(C)CC[C@@H]5C(=O)[C@H](O)[C@]43C)[C@@]2(C)C=C(O)C1=O
active: [6] 9.41 µM | [14] 12.2 µM
inactive: [11] | [3] | [5] | [12] | [7] | [8] | [9] | [16] | [10]

CC(C)=CCCC(C)(O)[C@H]1CC=C(C)C(O)C1 (some centres undefined)
not listed: [7] | [9]
inactive: all other assays above

COC(=O)C1=C[C@]23C[C@@H](C)CC[C@@H]2[C@@]2(C)CC[C@@H](C(C)C)[C@@](O)(O3)[C@@H]12
active: [17] 18.8 µM | [4] 18.7 µM | [14] 34.3 µM
inactive: [18] | [3] | [12] | [6] | [7] | [8] | [9] | [15] | [16]

CCC(C)=C1OC(=O)[C@H](C)[C@H](O)[C@H](Cc2cccnc2)NC(=O)C(NC(=O)c2ncccc2O)C(C)OC1=O (some centres undefined)
not listed: [6] | [7] | [8] | [9] | [14] | [15]
inactive: all other assays above

CN1CC[C@]2(c3cccc4c3N[C@H]3N(C)CC[C@@]43[C@]34CCN(C)[C@H]3Nc3ccccc34)c3ccccc3N[C@H]12
active: [19] 16.7 µM | [18] 21.1 µM | [20] 14.9 µM | [2] 7.43 µM | [4] 18.7 µM | [5] 4.18 µM | [15] 20.9 µM | [16] 15.2 µM
inactive: [3] | [12] | [7] | [8] | [9] | [10]
